The whole screen tested about 39,000 compounds, of which about 1,500 (3.8%) were called active. The sample as a whole holds a higher share of actives than the screen did.

The subject of this experiment is HSkMC (human skeletal muscle cells). Kind of experiment: cytotoxicity call (relative viability < 0.9). Particulars: 10 µM.
As to `COc1ccc(S(=O)(=O)Nc2cccc3c2O[C@H](CN(C)S(=O)(=O)c2ccc(C)cc2)[C@@H](C)CN([C@H](C)CO)C3=O)cc1`, the cytotoxicity call was “inactive”.
Turning to `COCC(=O)N(C)C[C@H]1Oc2cc(C#Cc3cccnc3)ccc2S(=O)(=O)N([C@H](C)CO)C[C@H]1C`, the cytotoxicity call was “inactive”.
Turning to `C[C@H](CO)N1C[C@H](C)[C@@H](CN(C)C(=O)Nc2cccc3ccccc23)Oc2c(NC(=O)Nc3ccc(C(F)(F)F)cc3)cccc2C1=O`, the cytotoxicity call is “inactive”.
Take `Cc1ccc(S(=O)(=O)Nc2ccc3c(c2)C(=O)N([C@@H](C)CO)C[C@H](C)[C@H](CN(C)C(=O)Nc2ccc(C(F)(F)F)cc2)OCCCC[C@H](C)O3)cc1`: the cytotoxicity call is “inactive”.
Regarding `C[C@H]1CN([C@@H](C)CO)C(=O)c2cccc(NS(=O)(=O)c3ccc(Cl)cc3)c2O[C@@H]1CN(C)C(=O)Nc1ccc(C(F)(F)F)cc1`, the cytotoxicity call was “inactive”.
Under `O=C(C[C@@H]1C[C@H]2c3cc(NC(=O)Nc4ccccc4F)ccc3O[C@H]2[C@@H](CO)O1)NCc1ccc(Oc2ccccc2)cc1` stands “inactive”; under `C[C@H](CO)N1C[C@H](C)[C@@H](CN(C)Cc2ccc(Cl)c(Cl)c2)OCCCC[C@H](C)Oc2ccc(NS(=O)(=O)c3ccc(Cl)cc3)cc2C1=O`, “inactive”.
For `Cc1noc(C)c1S(=O)(=O)N(C)C[C@@H]1Oc2ccc(NC(=O)NC3CCCCC3)cc2CC(=O)N([C@H](C)CO)C[C@H]1C`, the cytotoxicity call is “inactive”.
With `C[C@@H]1CN([C@@H](C)CO)C(=O)c2cccc(NC(=O)Nc3ccc(F)cc3)c2O[C@@H]1CN(C)Cc1ccc(C(F)(F)F)cc1`, the cytotoxicity call was “inactive”.
Turning to `O=C(CCCCC(=O)N/N=C/[C@H](O)[C@@H](O)[C@H](O[C@@H]1O[C@H](CO)[C@H](O)[C@H](O)[C@H]1O)[C@H](O)CO)NO`, the cytotoxicity call is “inactive”.
In the case of `CC(C)(O)c1ccccc1CCC(SCC1(CC(=O)[O-])CC1)c1cccc(C=Cc2ccc3ccc(Cl)cc3n2)c1.[Na+]` (configuration not stated), the cytotoxicity call is “inactive”.
Turning to `C[C@H](CO)N1C[C@H](C)[C@H](CN(C)C(=O)Cc2cccnc2)Oc2ncc(C#Cc3ccccc3F)cc2C1=O`, the cytotoxicity call was “inactive”.
Turning to `C[C@H]1CCCCO[C@@H](CN(C)Cc2ccccc2)[C@@H](C)CN([C@@H](C)CO)C(=O)c2cc(NC(=O)c3ccncc3)ccc2O1`, the cytotoxicity call is “inactive”.
Consider `C[C@@H]1CN([C@H](C)CO)C(=O)c2cc(NS(=O)(=O)c3ccc(F)cc3)ccc2O[C@@H](C)CCCCO[C@H]1CN(C)Cc1ccc(Cl)c(Cl)c1`, for which the cytotoxicity call was “inactive”.
For `C[C@@H]1CN([C@H](C)CO)C(=O)Cc2cc(NC(=O)Nc3ccc(F)cc3)ccc2O[C@@H]1CN(C)CC1CCCCC1` the value was “active”; for `C[C@H]1CN([C@@H](C)CO)C(=O)c2cccc(NC(=O)Nc3ccccc3)c2O[C@@H]1CN(C)Cc1ccc(-c2ccccc2)cc1`, “inactive”; for `COc1ccc(C#Cc2ccc3c(c2)[C@]2(C(=O)N3)[C@H](C(=O)N3CCCCCCC3)[C@H]3C(=O)O[C@H](c4ccccc4)[C@H](c4ccccc4)N3[C@@H]2c2ccc(O)cc2)cc1`, “inactive”.
For the compound `Cc1ccc(S(=O)(=O)Nc2ccc3c(c2)C(=O)N([C@H](C)CO)C[C@@H](C)[C@H](CN(C)Cc2ccc(C(F)(F)F)cc2)OCCCC[C@@H](C)O3)cc1`, the cytotoxicity call was “inactive”.
For `C[C@@H]1CCCCO[C@H](CN(C)C(=O)c2ccccc2)[C@@H](C)CN([C@@H](C)CO)C(=O)c2cc(NC(=O)NC3CCCCC3)ccc2O1`, the cytotoxicity call is “inactive”.
As for `O=C(C[C@H]1CC[C@@H]2[C@H](COC[C@@H](O)CN2C(=O)c2cccnc2)O1)NCC1CC1`, the cytotoxicity call was “inactive”.
`Cc1ccc(S(=O)(=O)Nc2ccc3c(c2)C(=O)N([C@H](C)CO)C[C@@H](C)[C@H](CN(C)S(=O)(=O)c2ccc(F)cc2)OCCCC[C@@H](C)O3)cc1`: the cytotoxicity call is “inactive”.
As for `O=C(NCCN1CCOCC1)c1cccs1`, the cytotoxicity call was “inactive”.
As for `C[C@H](O)C#Cc1cnc2c(c1)C(=O)N([C@@H](C)CO)C[C@@H](C)[C@@H](CN(C)C(=O)Nc1ccc(C(F)(F)F)cc1)O2`, the cytotoxicity call was “inactive”.
For the compound `C[C@H]1CCCCO[C@H](CN(C)Cc2ccc(Cl)c(Cl)c2)[C@@H](C)CN([C@@H](C)CO)C(=O)c2cc(NS(=O)(=O)c3ccc(F)cc3)ccc2O1`, the cytotoxicity call is “active”.
With `CNS(=O)(=O)c1ccc(C)cc1`, the cytotoxicity call is “inactive”.
Take `C[C@@H]1CN([C@H](C)CO)C(=O)c2cc(C#Cc3ccccc3F)cnc2O[C@@H]1CN(C)C(=O)Cc1ccncc1`: the cytotoxicity call is “inactive”.
For the compound `C[C@@H]1CN([C@H](C)CO)S(=O)(=O)c2ccc(C#CC3(O)CCCC3)cc2O[C@H]1CN(C)C(=O)c1ccncc1`, the cytotoxicity call is “inactive”.
Under `C[C@@H]1CCCCO[C@@H](CN(C)Cc2ccc(C(=O)Nc3ccccc3N)cc2)[C@@H](C)CN([C@H](C)CO)C(=O)c2cc(NC(=O)Nc3ccc4c(c3)OCO4)ccc2O1` stands “inactive”.
For `COc1ccc(NC(=O)N(C)C[C@H]2Oc3c(NS(C)(=O)=O)cccc3C(=O)N([C@H](C)CO)C[C@@H]2C)cc1` the value was “inactive”; for `C[C@H](CO)N1C[C@H](C)[C@H](CN(C)Cc2ccc(Oc3ccccc3)cc2)Oc2ccc(NS(=O)(=O)c3ccc(Cl)cc3)cc2CC1=O`, “active”; for `COc1ccc(NC(=O)N(C)C[C@@H]2OCCCC[C@H](C)Oc3ccc(NC(=O)Cc4ccccc4)cc3C(=O)N([C@H](C)CO)C[C@@H]2C)cc1`, “inactive”.
In the case of `O=C1CN(S(=O)(=O)Cc2ccccc2)C[C@H]2[C@@H](c3ccc(C#Cc4ccc(F)cc4)cc3)[C@H](CO)N12`, the cytotoxicity call is “inactive”.
`CC1COC2=C1C(=O)C(=O)c1c2ccc2c1CCCC2(C)C` (configuration not stated): the cytotoxicity call is “active”.
Under `Cc1noc(C)c1NC(=O)Nc1ccc2c(c1)C(=O)N([C@H](C)CO)C[C@@H](C)[C@H](CN(C)C(=O)Nc1c(C)noc1C)OCCCC[C@@H](C)O2` stands “inactive”.
For the compound `C[C@H]1CN([C@@H](C)CO)C(=O)c2cc(NC(=O)Nc3ccc(C(F)(F)F)cc3)ccc2O[C@H]1CN(C)Cc1ccc(Oc2ccccc2)cc1`, the cytotoxicity call is “active”.
Take `COc1ccc(NC(=O)N(C)C[C@H]2Oc3ccc(NC(=O)Nc4ccc(C(F)(F)F)cc4)cc3C(=O)N([C@@H](C)CO)C[C@@H]2C)cc1`: the cytotoxicity call was “inactive”.
In the case of `O=C(CCCN1CCC(O)(c2ccc(Cl)cc2)CC1)c1ccc(F)cc1`, the cytotoxicity call was “inactive”.
For `Cc1noc(C)c1S(=O)(=O)Nc1ccc2c(c1)CC(=O)N([C@H](C)CO)C[C@H](C)[C@@H](CN(C)S(=O)(=O)c1cccs1)O2`, the cytotoxicity call was “inactive”.
Consider `C[C@@H]1CN([C@H](C)CO)C(=O)Cc2cc(NC(=O)CCCCCC(=O)Nc3ccccc3N)ccc2O[C@H]1CN(C)CC1CCCCC1`, for which the cytotoxicity call is “inactive”.
In the case of `C=C1C2CCC3(C)C(c4ccoc4)OC(=O)CC13OC1CC(=O)C(C)(C)C(C(O)C(=O)OC)C12C` (configuration not stated), the cytotoxicity call was “inactive”.
With `CCOC(=O)N1CCN(C(=O)C2CCN(S(=O)(=O)N(CC)CC)CC2)CC1`, the cytotoxicity call is “inactive”.
Under `C/C=C1\NC(=O)[C@H]2CSSCC/C=C/[C@H](CC(=O)N[C@H](C(C)C)C(=O)N2)OC(=O)[C@H](C(C)C)NC1=O` stands “active”; under `C[C@H]1CCCCO[C@H](CN(C)Cc2ccncc2)[C@@H](C)CN([C@@H](C)CO)C(=O)c2cc(NC(=O)c3ccccc3)ccc2O1`, “inactive”; under `COc1ccc(S(=O)(=O)N(C)C[C@H]2Oc3c(NC(=O)c4ccncc4)cccc3C(=O)N([C@@H](C)CO)C[C@H]2C)cc1`, “inactive”.
Take `C[C@H]1CN([C@@H](C)CO)C(=O)Cc2cc(NC(=O)Nc3ccccc3)ccc2O[C@H]1CN(C)S(C)(=O)=O`: the cytotoxicity call was “inactive”.
Consider `Cc1c(C)c2ccc(O[C@@H]3O[C@H](CO)[C@H](O)[C@H](O)[C@H]3O)cc2oc1=O`, for which the cytotoxicity call was “inactive”.
Regarding `COC(=O)[C@H](Cc1ccccc1)N1CC2=CCCC=C[C@H]2[C@@H]1[C@@H](O)CCn1cc(CCC(=O)NO)nn1`, the cytotoxicity call was “inactive”.
For `COc1ccc2c3c([nH]c2c1)[C@@H](CO)N(C[C@]13CCN(CC1)C(=O)Nc1cccc(c1)F)C(=O)c1ccc(cc1)F` the value was “inactive”.
For `C[C@@H]1CN([C@@H](C)CO)C(=O)Cc2cc(NC(=O)Cc3ccccc3)ccc2O[C@@H]1CN(C)Cc1ccc(Cl)c(Cl)c1` the value was “active”; for `C[C@H](CO)N1C[C@H](C)[C@@H](CN(C)C(=O)Nc2ccccc2)Oc2ccc(NC(=O)Nc3ccc(C(F)(F)F)cc3)cc2C1=O`, “inactive”.
On to `C[C@H](CO)N1C[C@H](C)[C@@H](CN(C)Cc2ccc(C(F)(F)F)cc2)Oc2c(NS(=O)(=O)c3ccc(Cl)cc3)cccc2C1=O`, for which the cytotoxicity call was “inactive”.
For `C[C@@H]1CN([C@@H](C)CO)C(=O)c2cc(NC(=O)Nc3ccc4c(c3)OCO4)ccc2O[C@H]1CN(C)Cc1ccc(C(F)(F)F)cc1` the value was “active”; for `Cn1c(Nc2ccc(C(F)(F)F)cc2)nc2cc(Oc3ccnc(-c4ncc(C(F)(F)F)[nH]4)c3)ccc21`, “active”.
Turning to `COCCNC(=O)C[C@@H]1CC[C@H]2[C@@H](COc3ccc(NS(=O)(=O)c4ccc(Cl)cc4)cc3C(=O)N2C)O1`, the cytotoxicity call is “inactive”.
On to `COc1ccc(NC(=O)N(C)C[C@@H]2Oc3c(NS(C)(=O)=O)cccc3C(=O)N([C@@H](C)CO)C[C@H]2C)cc1`, for which the cytotoxicity call was “inactive”.
Consider `C[C@H](CO)N1C[C@H](C)[C@@H](CN(C)S(C)(=O)=O)Oc2ccc(NC(=O)Nc3ccc(F)cc3)cc2CC1=O`, for which the cytotoxicity call is “inactive”.
Regarding `COc1ccc(CN(C)C[C@@H]2OCCCC[C@@H](C)Oc3ccc(NS(=O)(=O)c4ccc(OC)cc4)cc3C(=O)N([C@@H](C)CO)C[C@H]2C)cc1`, the cytotoxicity call is “inactive”.

(Values after the antibiotic and cytotoxicity screens of Wong et al. (2023).)
